In PubChem BioAssay AID624405 (Broad Institute, 2012):
In all, about 1,900 compounds went through this assay and about 250 (13%) were called active. Inconclusive results (about 4%) are left out.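 Rule for the calls: active = fitted curve reaches 40% rescue activity at or below the top valid dose, in every test run; inconclusive = test runs disagree, some active and some inactive; inactive = every run misses the threshold or moves the wrong way.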 The list is a sample of the results. Entries with a potency or affinity are not part of this list.

Assay: rescue of simvastatin-induced ATP loss – cell-based, C2C12 myotubes, ATP luminescence, cherry pick, dose response (AID 624405);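 note: myotubes are challenged with simvastatin at 10 µM to lower ATP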
Details: 48 h, scaled: DMSO wells 0, geranylgeraniol wells 100; series mostly up to 19.5 µM
In the case of `C[C@H](CO)N1C[C@H](C)[C@@H](CN(C)Cc2ccc(-c3ccccc3)cc2)Oc2ccc(NC(=O)Cc3cn(C)c4ccccc34)cc2CC1=O`, the outcome is reported as “inactive”. In the case of `C[C@@H]1CN([C@H](C)CO)C(=O)c2cccc(NS(=O)(=O)c3cccs3)c2O[C@@H]1CN(C)Cc1ccc(Oc2ccccc2)cc1`, the outcome is reported as “inactive”. With `CC1Cc2ccccc2N1C(=O)C1CCN(S(=O)(=O)Cc2ccccc2)CC1` (configuration not stated) the outcome was “inactive”. For `Cc1cc(C(=O)CSc2nnnn2-c2ccccc2)c(C)n1CCc1ccccc1`, the outcome was “inactive”. For `CCOC(=O)c1ccc(-c2c(C(=O)OCC)oc3cc(O)c(CC)cc3c2=O)o1`, the outcome was “inactive”. For `Cc1cccc(C(=O)N2CCC(n3nnc4cc(F)ccc43)CC2)c1`, the outcome was “inactive”. For `Cc1cccc(C)c1NC(=O)c1nc(S(=O)(=O)Cc2ccccc2)ncc1Cl`, the outcome was “inactive”. For `COc1ccccc1NC(=O)CN1C(=O)CCS(=O)(=O)c2ccccc21`, the outcome was “inactive”. In the case of `CCC(NS(=O)(=O)c1ccc(C)cc1)C(=O)Nc1ccc(NC(C)=O)cc1` (configuration not stated), the outcome is reported as “inactive”. For `CS(=O)(=O)c1ncc(Cl)c(C(=O)Nc2ccc(OC(F)F)cc2)n1`, the outcome was “inactive”. For `Cc1noc(C)c1NC(=O)Nc1ccc2c(c1)C(=O)N([C@H](C)CO)C[C@@H](C)[C@H](CN(C)C(=O)Nc1ccccc1)OCCCC[C@@H](C)O2`, the outcome was “inactive”. For `CN1C[C@@H]2[C@H](c3ccccc31)[C@H](CO)N2Cc1ccccc1`, the outcome was “inactive”. With `Nc1nc(CSc2nnnn2-c2ccccc2)nc(N2CCCc3ccccc32)n1` the outcome was “inactive”. With `COC(=O)c1c(C)noc1-c1cc(C)on1` the outcome was “inactive”. With `C[C@@H]1CN([C@H](C)CO)C(=O)c2cc(NC(=O)Nc3ccc(F)cc3)ccc2O[C@@H](C)CCCCO[C@@H]1CN(C)S(=O)(=O)c1cccs1` the outcome was “inactive”. With `COc1cccc(-c2cnc3c(c2)C(=O)N([C@H](C)CO)C[C@H](C)[C@H](CN(C)Cc2cccc(C)c2)O3)c1` the outcome was “inactive”. For `C[C@@H]1CN([C@H](C)CO)C(=O)c2cc(NS(C)(=O)=O)ccc2O[C@@H](C)CCCCO[C@H]1CN(C)S(=O)(=O)c1ccc(Cl)cc1`, the outcome was “inactive”. In the case of `COc1ccc(NC(=O)Nc2ccc3c(c2)C(=O)N([C@@H](C)CO)C[C@@H](C)[C@@H](CN(C)CC2CCCCC2)OCCCC[C@H](C)O3)cc1`, the outcome is reported as “inactive”. In the case of `CCOCCn1c(N2CCN(c3ccc(OC)cc3)CC2)nc2c1c(=O)[nH]c(=O)n2C`, the outcome is reported as “inactive”. For `CCCCCn1c(N2CCC(C(N)=O)CC2)nc2c1c(=O)[nH]c(=O)n2C`, the outcome was “inactive”. With `CCCCn1c(SCc2ccccn2)nc2c1c(=O)n(C)c(=O)n2C` the outcome was “inactive”. For `Cc1cccc(Cn2c(N3CCCCC3C)nc3c2c(=O)[nH]c(=O)n3C)c1` (configuration not stated), the outcome was “inactive”. With `O=C(Nc1ccc2nn(-c3ccccc3)nc2c1)c1cccnc1` the outcome was “inactive”. With `O=C(CSCc1ccc(Cl)cc1)N/N=C/c1ccccc1` the outcome was “inactive”. For `C[C@@H]1CN([C@@H](C)CO)C(=O)Cc2cc(NC(=O)Nc3cccc4ccccc34)ccc2O[C@H]1CN(C)Cc1ccc(Oc2ccccc2)cc1`, the outcome was “inactive”. For `O=C(Nc1ccccc1Cl)NC1(C(=O)N2CCCCC2)CCCCC1`, the outcome was “inactive”. With `Cc1ccc(-c2cc(N)n(-c3ccc(C)cc3)n2)cc1` the outcome was “inactive”. With `C=CCn1c(=O)/c(=C\c2ccsc2)s/c1=C(/C#N)C(=O)NCCN1CCOCC1` the outcome was “inactive”. With `C[C@H]1CN([C@@H](C)CO)C(=O)c2cc(NS(=O)(=O)c3ccc(Cl)cc3)ccc2O[C@H]1CN(C)Cc1ccc(Oc2ccccc2)cc1` the outcome was “inactive”. For `C[C@H]1CN([C@@H](C)CO)C(=O)c2cc(NC(=O)Nc3ccc(C(F)(F)F)cc3)ccc2O[C@@H]1CN(C)Cc1ccc(C(=O)Nc2ccccc2N)cc1`, the outcome was “inactive”. In the case of `Cc1ccc(S(=O)(=O)Nc2ccc3c(c2)C(=O)N([C@@H](C)CO)C[C@H](C)[C@H](CN(C)Cc2ccc(C(=O)Nc4ccccc4N)cc2)O3)cc1`, the outcome is reported as “inactive”. With `C[C@@H]1CCCCO[C@H](CN(C)C(=O)Nc2cccc3ccccc23)[C@H](C)CN([C@H](C)CO)C(=O)c2cc(NS(=O)(=O)c3ccc(Cl)cc3)ccc2O1` the outcome was “inactive”. For `C[C@@H]1CN([C@H](C)CO)C(=O)c2cc(NS(=O)(=O)c3ccc(Cl)cc3)ccc2O[C@H]1CN(C)C(=O)Nc1cccc2ccccc12`, the outcome was “inactive”. With `Cc1ccc(S(=O)(=O)Nc2ccc3c(c2)C(=O)N([C@@H](C)CO)C[C@H](C)[C@H](CN(C)Cc2ccc(C(F)(F)F)cc2)O3)cc1` the outcome was “inactive”. With `C[C@@H]1CCCCO[C@@H](CN(C)Cc2ccc(C(F)(F)F)cc2)[C@H](C)CN([C@@H](C)CO)C(=O)c2cc(NC(=O)c3ccncc3)ccc2O1` the outcome was “inactive”. In the case of `C[C@H]1CCCCO[C@@H](CN(C)C(=O)Nc2ccc3c(c2)OCO3)[C@@H](C)CN([C@@H](C)CO)C(=O)c2cc(NS(=O)(=O)c3cccs3)ccc2O1`, the outcome is reported as “inactive”. In the case of `COc1ccc(S(=O)(=O)Nc2ccc3c(c2)C(=O)N([C@@H](C)CO)C[C@H](C)[C@@H](CN(C)S(=O)(=O)c2cccs2)OCCCC[C@@H](C)O3)cc1`, the outcome is reported as “inactive”. In the case of `CCOc1ccc(C2SCC(=O)N2c2c(C)n(C)n(-c3ccccc3)c2=O)cc1` (configuration not stated), the outcome is reported as “inactive”. With `COc1ccccc1Oc1ccc2c(c1)C(=O)N(c1ccc(O)cc1)C2=O` the outcome was “inactive”. With `C[C@@H]1CN([C@H](C)CO)C(=O)c2cc(C#CC3CCCCC3)cnc2O[C@@H]1CN(C)C(=O)C1CCCCC1` the outcome was “inactive”. With `COc1ccc(Br)cc1C1SCCN1S(C)(=O)=O` (configuration not stated) the outcome was “inactive”. For `CCC12CC3CC(C1)CC(C(=O)NNC(N)=O)(C3)C2`, the outcome was “inactive”. For `COCCNC(=O)C(c1ccc(C)o1)N(Cc1ccc(OC)cc1)C(=O)Cn1nnc2ccccc21` (configuration not stated), the outcome was “inactive”. For `C=CCOc1ccc(/C(CC)=N/O)cc1OC`, the outcome was “inactive”. In the case of `CS(=O)(=O)N(CC(=O)NCc1ccco1)c1ccc(OCc2ccccc2)cc1`, the outcome is reported as “inactive”. For `COc1cccc(NC(=O)N(C)C[C@H]2Oc3ncc(C#Cc4ccc(F)cc4)cc3C(=O)N([C@@H](C)CO)C[C@@H]2C)c1`, the outcome was “inactive”. With `N#C[C@H]1[C@H](c2ccc(-c3ccc(F)cc3)cc2)[C@@H](CO)N1C(=O)Cc1ccccc1` the outcome was “inactive”. For `COc1ccc(CC(=O)NC(CC(=O)O)c2cccc([N+](=O)[O-])c2)cc1` (configuration not stated), the outcome was “inactive”. For `COc1ccc(-c2ccc([C@H]3[C@@H](C#N)N(C(=O)NC4CCCCC4)[C@@H]3CO)cc2)cc1`, the outcome was “inactive”. With `CC(C)NC(=O)N1[C@@H](C#N)[C@H](c2ccc(-c3ccc(F)cc3)cc2)[C@@H]1CO` the outcome was “inactive”. In the case of `CC(C)NC(=O)N1[C@H](CO)[C@@H](c2ccc(-c3ccc(F)cc3)cc2)[C@@H]1C#N`, the outcome is reported as “inactive”. For `CC(C)NC(=O)N1[C@H](C#N)[C@@H](c2ccc(-c3ccc(F)cc3)cc2)[C@@H]1CO`, the outcome was “inactive”.
